Experimental data reported in PubChem BioAssay AID1578 (Sanford-Burnham Center for Chemical Genomics, 2009).
Screen size: about 290,000 compounds; about 3,000 (1%) were called active. This excerpt belongs to a sample that is enriched for actives. A number with no mark means an inactive call. Rule as the data show it: active = inhibition mostly above about 36% (no sharp cut-off); inactive = mostly below about 34%.

Test: inhibition of NOD1-driven NF-kB reporter – cell-based, luminescence, uHTS, primary screen (AID 1578);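 also: HEK-293T reporter cells stimulated with the NOD1 agonist gamma-tri-DAP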
Settings: NOD1-driven NF-kB luciferase reporter cells, at 4 µM, active compounds read high

Which inhibition does the source give for `CCC(Sc1nc2cc(OC)c(OC)cc2c(=O)n1Cc1ccc(OC)cc1)C(=O)NCCOC` (configuration not stated) here?
Its inhibition is -24.5%.

For `COc1cc(NC(=O)CN(c2ccc(C)cc2)S(=O)(=O)c2c(C)noc2C)cc(OC)c1`, which inhibition is on record?
The inhibition was -34.4%.

With `COc1ccc(C(=O)/C=C/C(=O)N(CC(=O)NCCC(C)C)Cc2cccs2)c(O)c1` as the compound, how does the inhibition read?
Its inhibition is 86.8% (active).

Which inhibition does the source give for `O=C(N/N=C/c1ccoc1)c1ccccc1` here?
The inhibition was 20.3%.

Which inhibition does the source give for `CCN(CC)c1ccc(/C=N/Nc2nc3ccccc3[nH]2)cc1` here?
Its inhibition is 105% (active).

For `CN(CCN1CCOCC1)Cc1nc(-c2cccs2)no1`, which inhibition is on record?
Its inhibition is -22.4%.

For `COc1cccc(C(=O)Nc2ccc(Cl)c(C(F)(F)F)c2)c1`, which inhibition is on record?
Its inhibition is -30.7%.

Which inhibition does the source give for `COCCc1nnc(NC(=O)C23CC4CC(CC(C4)C2)C3)s1` here?
The inhibition was -34.2%.

With `COc1ccc(/C=C2/SC(=S)N(CCCC(=O)Nc3ccccc3C(=O)O)C2=O)cc1` as the compound, how does the inhibition read?
The inhibition was 34.1%.

With `CS(=O)(=O)N(CCC#N)Cc1ccc(/C=C2\C(=O)Nc3ccccc32)o1` as the compound, how does the inhibition read?
Its inhibition is 57.1% (active).

With `Cc1cc(-n2c(C)cc(C(=O)CN3C(=O)NC4(CCCC4)C3=O)c2C)no1` as the compound, how does the inhibition read?
The inhibition was -20.6%.

For `COc1ccc2nc(C)cc(N3CC(C)OC(C)C3)c2c1` (configuration not stated), which inhibition is on record?
The inhibition was 8.1%.

For `CN1CC(=O)N(CC(=O)Nc2cc(Cl)cc(Cl)c2)C1=O`, which inhibition is on record?
The inhibition was -17.3%.

For `c1cc2c(cc1C1=NNC(=NC3CC3)SC1)OCCO2`, which inhibition is on record?
The inhibition was 96.6% (active).

For `C#CCN1C(=O)C(O)(CC(=O)/C=C/c2ccco2)c2ccccc21` (configuration not stated), which inhibition is on record?
Its inhibition is -14.4%.

Which inhibition does the source give for `CN1CCN(C(=S)c2cn(Cc3ccccc3F)c3ccccc23)CC1` here?
The inhibition was -13.6%.

With `COc1ccc(C2CC(c3cccs3)=NN2S(C)(=O)=O)cc1OC` (configuration not stated) as the compound, how does the inhibition read?
The inhibition was -25.1%.

With `O=C1/C(=C\c2ccccc2)CCc2c1[nH]c1ccccc21` as the compound, how does the inhibition read?
Its inhibition is -31.1%.

For `Cc1ccc(-n2[nH]c(C)c(/C=N/NC(=O)c3ccc([N+](=O)[O-])cc3)c2=O)c(C)c1`, which inhibition is on record?
The inhibition was -20.9%.

For `CNC(=O)C(=O)NCC1OCCN1S(=O)(=O)c1ccc(C)cc1` (configuration not stated), which inhibition is on record?
The inhibition was -22.7%.

With `COC(=O)CC(NS(=O)(=O)c1cccs1)c1ccc2c(c1)OCO2` (configuration not stated) as the compound, how does the inhibition read?
The inhibition was -20.9%.

For `Cc1cccc(OCCOC(=O)C2CCN(S(=O)(=O)c3ccc(C)c(C)c3)CC2)c1`, which inhibition is on record?
Its inhibition is -9.6%.

For `O=C(Cn1c(C(F)(F)F)nc2ccccc21)N1CCCC1`, which inhibition is on record?
The inhibition was -9.5%.

For `COc1ccc(OC)c(NC(=O)COC(=O)/C=C/c2c(C)nn(C3CCS(=O)(=O)C3)c2Cl)c1` (configuration not stated), which inhibition is on record?
Its inhibition is -5%.

For `COC(=O)c1cccc(Cn2cc([N+](=O)[O-])cn2)c1`, which inhibition is on record?
Its inhibition is -7.1%.

Which inhibition does the source give for `O=C1CCC(C(=O)Nc2cccc3ccccc23)N1` (configuration not stated) here?
The inhibition was 8.1%.

Which inhibition does the source give for `COc1ccc(-c2cc(C(=O)N3CCN(S(=O)(=O)c4ccccc4)CC3)[nH]n2)cc1` here?
Its inhibition is 4.3%.

For `CCc1ccc(-c2csc(NC(=O)C3=NN(c4ccccc4)C(=O)CC3)n2)cc1`, which inhibition is on record?
Its inhibition is 51.4%.

Which inhibition does the source give for `COc1ccc(COc2cc(-c3cccc(OC)c3)nc3ccc(NC(=O)c4cccnc4)cc23)cc1` here?
Its inhibition is 78.1% (active).

With `O=C(Nc1ccccc1)NC1CS(=O)(=O)CC1O` (configuration not stated) as the compound, how does the inhibition read?
Its inhibition is -16.3%.

With `O=C1/C(=C/c2ccccc2[N+](=O)[O-])COc2ccccc21` as the compound, how does the inhibition read?
The inhibition was 47.1% (active).

Which inhibition does the source give for `Fc1ccccc1/C=C1\CCCC2=C1Nc1nnnn1C2c1ccccc1F` (configuration not stated) here?
The inhibition was 11.4%.

For `CC1(C)Cc2ccccc2C2=NNC(=O)C2=N1`, which inhibition is on record?
The inhibition was 41.8% (active).

With `O=C(N/N=C/c1ccc([N+](=O)[O-])o1)c1cc2c(ccc3ccccc32)o1` as the compound, how does the inhibition read?
The inhibition was 41.1%.

Which inhibition does the source give for `COc1ccc(C(=O)NNC2=Nc3cccc4cccc2c34)cc1` here?
The inhibition was 11.1%.

For `CCS(=O)(=O)CCSc1nc2ccccc2s1`, which inhibition is on record?
The inhibition was -2.7%.

With `O=C(COC(=O)CCC(=O)c1ccc(F)cc1)Nc1ccc(N2CCOCC2)cc1` as the compound, how does the inhibition read?
Its inhibition is -6.3%.

Which inhibition does the source give for `Cc1cc(Sc2nnc(N)s2)c2ccccc2n1` here?
Its inhibition is 53.2% (active).

Which inhibition does the source give for `Cc1ccc(SCC(=O)N2N=CCC2c2ccccc2)cc1` (configuration not stated) here?
Its inhibition is -19.9%.

Which inhibition does the source give for `CC(C)(C)C(=O)COC(=O)CCc1nc2ccccc2[nH]c1=O` here?
Its inhibition is 2.2%.

For `CN1/C(=C/c2cccc[n+]2C)Sc2ccccc21`, which inhibition is on record?
Its inhibition is -2.3%.

For `Cc1sc2nc[nH]c(=S)c2c1-c1ccccc1`, which inhibition is on record?
Its inhibition is 99.2% (active).

Which inhibition does the source give for `O=C(CSc1nnc(Cn2c(=O)sc3ccccc32)n1CCc1ccccc1)N1CCOCC1` here?
Its inhibition is -11.3%.

With `CCCCN(C)C(=O)C1CCC(CNS(=O)(=O)c2ccc3c(c2)CC(C)N3C(C)=O)CC1` (configuration not stated) as the compound, how does the inhibition read?
Its inhibition is -1.6%.

With `Cc1ccc(O)c(C(=O)c2cc(C#N)c(=O)n(Cc3ccccc3)c2)c1` as the compound, how does the inhibition read?
Its inhibition is -10.3%.

With `Cc1noc(C)c1C(=O)OCC(=O)Nc1ccccc1Oc1ccccc1` as the compound, how does the inhibition read?
Its inhibition is -14%.

For `CCCOc1ccc(/C=N/Nc2ccccc2[N+](=O)[O-])c(O)c1`, which inhibition is on record?
The inhibition was 55.7%.

For `CCOc1ccc(C(Nc2cccnc2)c2cc(Cl)c3cccnc3c2O)cc1` (configuration not stated), which inhibition is on record?
Its inhibition is 67.5% (active).

Which inhibition does the source give for `COC(=O)c1sc(SC)c(S(=O)(=O)C(C)C)c1N/N=C(\C#N)C(=O)c1ccccc1` here?
Its inhibition is -8.9%.

Which inhibition does the source give for `Cc1ccnc(SCC(=O)n2c3c(c4ccccc42)CC(C)CC3)n1` (configuration not stated) here?
The inhibition was 8.4%.

Which inhibition does the source give for `O=C(CCc1ccccc1Cl)Nc1cccc(S(=O)(=O)N2CCCC2)c1` here?
Its inhibition is -16.3%.

Which inhibition does the source give for `CC(Oc1ccc(Cl)cc1Cl)c1nc(-c2ccc(NC(=O)c3ccncc3)cc2)no1` (configuration not stated) here?
Its inhibition is 42.3% (active).

With `O=C(Cc1cccs1)NNC(=S)NCc1ccco1` as the compound, how does the inhibition read?
The inhibition was -26.1%.

Which inhibition does the source give for `CCN1C(=O)C(O)(CC(=O)/C=C/C=C/c2ccccc2)c2ccccc21` (configuration not stated) here?
Its inhibition is -4.8%.

For `CC(=O)c1cccc(NC(=O)N2CCCCCC2)c1`, which inhibition is on record?
The inhibition was -8.3%.

For `O=C(Nc1ccc([N+](=O)[O-])cc1)C(=O)Nc1cccc(C(=O)O)c1`, which inhibition is on record?
Its inhibition is 79.5% (active).

With `COc1ccc(CNC(=O)C(c2ccco2)N(Cc2cccs2)C(=O)Cc2cccs2)cc1` (configuration not stated) as the compound, how does the inhibition read?
The inhibition was 2%.

Which inhibition does the source give for `CCn1cc(C(=O)OCC(=O)c2cc(C)n(-c3ccccc3)c2C)c(=O)c2ccc(C)nc21` here?
Its inhibition is 6.2%.

Which inhibition does the source give for `Cc1ccccc1-n1c(=O)cc(N2CCN(Cc3ccccc3)CC2)[nH]c1=O` here?
Its inhibition is -4.3%.

For `CC(=O)c1ccc(NC(=O)CCc2nnc3ccc(N4CCC5(CC4)OCCO5)nn23)cc1`, which inhibition is on record?
The inhibition was -15.6%.

With `Brc1ccc(/C=N/Nc2ccc3ccccc3n2)cc1` as the compound, how does the inhibition read?
Its inhibition is -39.3%.

Which inhibition does the source give for `COC(=O)c1ccc(Cl)c(NC(=O)c2cccc([N+](=O)[O-])c2C)c1` here?
Its inhibition is -17.4%.

With `CCOc1cc(/C=C2\C(=O)ON=C2c2ccccc2)cc(Br)c1O` as the compound, how does the inhibition read?
The inhibition was 39.5% (active).

Which inhibition does the source give for `Nc1nonc1-n1nnc(C(=O)N/N=C/c2ccc(OCc3ccccc3)cc2)c1COc1ccc(F)cc1` here?
The inhibition was -0.6%.

For `COc1cc(C(=O)OCC(=O)Nc2ccc(F)cc2F)cc(OC)c1OC`, which inhibition is on record?
The inhibition was 3.5%.

For `Cc1[nH]nc(SCC(=O)NCc2ccc(Cl)cc2)c1[N+](=O)[O-]`, which inhibition is on record?
The inhibition was -33.8%.

Which inhibition does the source give for `O=C(O)CN1C(=O)/C(=C/c2ccc(SCc3ccccc3)o2)SC1=S` here?
Its inhibition is -39.2%.

With `CCNC(=O)Nc1cc2nc(C)n(Cc3ccc(Br)cc3)c2nc1C` as the compound, how does the inhibition read?
The inhibition was 24.1%.

Which inhibition does the source give for `COc1ccc2nc(C)cc(Sc3nc4ccccc4s3)c2c1` here?
Its inhibition is 47.7% (active).

Which inhibition does the source give for `CCOc1ccc(C(=O)COC(=O)CC)cc1` here?
The inhibition was -16%.

For `Oc1ccccc1CNc1ccc2c(c1)OCCO2`, which inhibition is on record?
Its inhibition is -47.1%.

With `CCOc1ccccc1NC(=O)Nc1cnccn1` as the compound, how does the inhibition read?
Its inhibition is 11.8%.

For `Cc1ccc(C(=O)N(CC(=O)NC2CCCCC2)c2ccccc2F)s1`, which inhibition is on record?
The inhibition was -27%.

For `CCCCCCN(C(=O)CCl)c1ccccc1`, which inhibition is on record?
Its inhibition is -4.8%.

With `Cc1nn(-c2ccc(Cl)c(Cl)c2)c(C)c1C(=O)O` as the compound, how does the inhibition read?
The inhibition was -17.4%.

For `O=C(CSc1nc2ccccc2n1-c1ccccc1)Nc1ncc(Cl)cc1Cl`, which inhibition is on record?
The inhibition was 48.8%.

For `O=C1CCCCC1Sc1nnc(-c2ccc3c(c2)OCO3)o1` (configuration not stated), which inhibition is on record?
Its inhibition is 87.4% (active).

Which inhibition does the source give for `O=c1c2ccccc2cnn1-c1ccc(Cl)cc1` here?
The inhibition was -102%.

With `COc1cccc(NC(=S)N2C3CCCC2CC(NC(=O)C2CC2)C3)c1` (configuration not stated) as the compound, how does the inhibition read?
Its inhibition is -11.4%.

For `CCCCn1c(SCC(=O)c2ccccc2)nc2ccsc2c1=O`, which inhibition is on record?
The inhibition was 21.6%.

Which inhibition does the source give for `C/C(=N\NC(=O)c1ccccn1)C12CC3CC(CC(C3)C1)C2` here?
Its inhibition is -2.5%.

Which inhibition does the source give for `COC(=O)C1=C(Cn2cnc3ccccc32)NC(=O)NC1c1cc(C)ccc1C` (configuration not stated) here?
Its inhibition is 14.7%.

For `CCc1nnc(NS(=O)(=O)c2ccc(NC(=S)NC(=O)c3ccc(OC)c(OC)c3)cc2)s1`, which inhibition is on record?
The inhibition was -10.1%.

Which inhibition does the source give for `O=C(N/N=C/c1ccc(-c2ccccc2)o1)c1ccccc1O` here?
The inhibition was -1.6%.

With `Cc1nc(-c2cccc(NC(=O)c3ccco3)c2)cs1` as the compound, how does the inhibition read?
The inhibition was -30.5%.

For `CC1(C)CC(N2CCCC2)=CC(=[N+]2CCCC2)C1`, which inhibition is on record?
The inhibition was 27.8%.

For `COc1ccc(S(=O)(=O)N(C)c2ccc(C(=O)Nc3c(C)n(C)n(-c4ccccc4)c3=O)cc2)cc1`, which inhibition is on record?
The inhibition was -31.9%.

For `O=C(O)c1ccc(C=C(c2nc3ccccc3s2)c2nc3ccccc3s2)cc1`, which inhibition is on record?
Its inhibition is 63.5% (active).

With `CCN1C(=O)c2cccc3c(S(=O)(=O)NCc4ccco4)ccc1c23` as the compound, how does the inhibition read?
The inhibition was -23%.

For `CC(=O)Nc1ccc(S(=O)(=O)N(C)c2ccccc2)cc1`, which inhibition is on record?
The inhibition was -12.7%.

Which inhibition does the source give for `O=C1CC(c2nc3ccccc3[nH]2)CN1Cc1ccccc1` (configuration not stated) here?
The inhibition was -15%.

Which inhibition does the source give for `O=C(Cc1ccccc1)NC(=S)Nc1ccc2oc(-c3ccccc3F)nc2c1` here?
The inhibition was -99.4%.

Which inhibition does the source give for `COc1ccc(-c2onc(C)c2C)cc1S(=O)(=O)NCCc1ccco1` here?
The inhibition was 2.5%.

With `COc1cccc(CNC(=O)CSCc2cnn(-c3ccccc3)c2-n2cccc2)c1` as the compound, how does the inhibition read?
The inhibition was 19.5%.

With `CC(C)C1Nc2ccc(C(=O)NCc3ccco3)cc2NC1=O` (configuration not stated) as the compound, how does the inhibition read?
Its inhibition is -8.3%.

Which inhibition does the source give for `CC(=O)c1cccc(NC(=O)c2ccc3c(Cl)c4c(nc3c2)CCCC4)c1` here?
The inhibition was -3.3%.

Which inhibition does the source give for `CC(C)(C)S(=O)(=O)/C(C#N)=C/c1sccc1C1OCCO1` here?
The inhibition was -9.6%.
